Test results from PubChem BioAssay (NCATS).
Results filed as inconclusive are left out. Entries that show only a call come without a potency. Active and inactive are the calls of the source. Calls come from the whole dose curve; as a rule, active = well fitted curve in the direction sought with a large enough effect; inconclusive = small, poorly fitted or top-dose-only effect, or another doubt; inactive = no such curve, though single readings can be large; an effect the other way counts as inactive or inconclusive.

Key:
[1] = target: Cytochrome P450 2C9 (Homo sapiens) (UniProt P11712); experiment: qHTS Assay for Inhibitors and Substrates of Cytochrome P450 2C9 (AID 883); conditions: recombinant CYP2C9, luciferin-H luminescence, 60 min; series mostly up to 11.4 µM; note: nearly all actives have a fitted effect of over 60% in size; note: potency is the fitted concentration of half-maximal effect
How it was run: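 10nM CYP2C9 + 100uM Luciferin-H (=KM), 25mM KPO4; cpd 10 min 37C; NADPH regen, 60 min 37C; stop/detect with P450 Glo-Buffer 20 min; luminescence. Norm. to 57uM sulphaphenazole as full inhibition.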

[2] = target: Cytochrome P450 3A4 (Homo sapiens) (UniProt P08684); experiment: qHTS Assay for Activators of Cytochrome P450 3A4 (AID 885); conditions: recombinant CYP3A4, Luciferin-PPXE luminescence, 60 min; series mostly up to 57.1 µM; note: nearly all actives have a fitted effect of over 65% in size
How it was run: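 Luminescent readout of luciferin formed from 25 uM Luciferin-PPXE (KM level) by 20 nM CYP3A4 in 200 mM KPO4, with 60 min NADPH-driven reaction at room temperature after 10 min compound exposure. Ketoconazole (57 uM) defined 100% inhibition.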

[3] = target: Cytochrome P450 2D6 (Homo sapiens) (UniProt P10635); experiment: qHTS Assay for Inhibitors and Substrates of Cytochrome P450 2D6 (AID 891); conditions: recombinant CYP2D6, luciferin-ME EGE luminescence; series mostly up to 11.4 µM;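 note: luciferin methyl ether substrate demethylated by CYP2D6 with NADPH regeneration; nearly all actives have a fitted effect of over 60% in size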
How it was run: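 Luminescent read-out of luciferin formed by 5 nM human CYP2D6 demethylating 30 uM Luciferin-ME EGE (Km level) over 60 min at room temperature after NADPH regeneration addition. Data normalized to full inhibition by 1.43 uM quinidine.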

[4] = target: Cytochrome P450 2C19 (Homo sapiens) (UniProt P33261); experiment: qHTS Assay for Inhibitors and Substrates of Cytochrome P450 2C19 (AID 899); conditions: recombinant CYP2C19, luciferin-H EGE luminescence; series mostly up to 11.4 µM; note: nearly all actives have a fitted effect of over 60% in size; note: potency is the fitted concentration of half-maximal effect
How it was run: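 Luminescent read-out of luciferin formed from Luciferin-H EGE (10uM, equal to KM). Enzyme 5nM in 50mM KPO4; compound added, 10 min at 37C, then NADPH regenerating system for 60 min at 37C. Full inhibition defined by 57uM ketoconazole.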

Sequence of Cytochrome P450 2D6 (Homo sapiens) (P10635 whole entry, looked up): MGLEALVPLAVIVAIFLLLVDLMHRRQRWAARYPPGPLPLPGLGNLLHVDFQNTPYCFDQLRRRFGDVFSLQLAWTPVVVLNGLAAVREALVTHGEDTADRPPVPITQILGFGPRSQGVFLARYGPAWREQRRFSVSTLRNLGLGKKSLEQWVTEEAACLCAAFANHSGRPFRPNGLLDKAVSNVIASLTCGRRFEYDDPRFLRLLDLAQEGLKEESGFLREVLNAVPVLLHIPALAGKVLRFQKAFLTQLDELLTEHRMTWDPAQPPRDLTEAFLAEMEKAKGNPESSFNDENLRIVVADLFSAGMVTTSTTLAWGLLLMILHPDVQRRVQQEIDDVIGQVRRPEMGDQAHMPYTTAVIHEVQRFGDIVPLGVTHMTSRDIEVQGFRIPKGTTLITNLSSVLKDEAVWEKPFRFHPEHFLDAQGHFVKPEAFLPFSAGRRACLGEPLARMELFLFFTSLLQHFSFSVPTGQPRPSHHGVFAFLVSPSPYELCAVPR
Sequence of Cytochrome P450 3A4 (Homo sapiens) (P08684 whole entry, looked up): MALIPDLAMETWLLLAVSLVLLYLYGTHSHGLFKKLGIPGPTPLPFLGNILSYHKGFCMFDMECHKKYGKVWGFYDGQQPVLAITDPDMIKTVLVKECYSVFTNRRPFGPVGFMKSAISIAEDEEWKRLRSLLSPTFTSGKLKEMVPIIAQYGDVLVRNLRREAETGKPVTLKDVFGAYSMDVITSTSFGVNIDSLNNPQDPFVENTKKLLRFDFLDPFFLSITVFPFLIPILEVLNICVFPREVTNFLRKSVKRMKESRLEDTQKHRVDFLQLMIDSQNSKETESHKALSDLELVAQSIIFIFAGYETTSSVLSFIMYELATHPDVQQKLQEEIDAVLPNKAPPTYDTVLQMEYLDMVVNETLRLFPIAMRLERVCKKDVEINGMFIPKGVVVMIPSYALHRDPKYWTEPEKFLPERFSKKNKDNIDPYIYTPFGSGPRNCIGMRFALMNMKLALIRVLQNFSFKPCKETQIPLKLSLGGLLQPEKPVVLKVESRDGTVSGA
Sequence of Cytochrome P450 2C9 (Homo sapiens) (P11712 whole entry, looked up): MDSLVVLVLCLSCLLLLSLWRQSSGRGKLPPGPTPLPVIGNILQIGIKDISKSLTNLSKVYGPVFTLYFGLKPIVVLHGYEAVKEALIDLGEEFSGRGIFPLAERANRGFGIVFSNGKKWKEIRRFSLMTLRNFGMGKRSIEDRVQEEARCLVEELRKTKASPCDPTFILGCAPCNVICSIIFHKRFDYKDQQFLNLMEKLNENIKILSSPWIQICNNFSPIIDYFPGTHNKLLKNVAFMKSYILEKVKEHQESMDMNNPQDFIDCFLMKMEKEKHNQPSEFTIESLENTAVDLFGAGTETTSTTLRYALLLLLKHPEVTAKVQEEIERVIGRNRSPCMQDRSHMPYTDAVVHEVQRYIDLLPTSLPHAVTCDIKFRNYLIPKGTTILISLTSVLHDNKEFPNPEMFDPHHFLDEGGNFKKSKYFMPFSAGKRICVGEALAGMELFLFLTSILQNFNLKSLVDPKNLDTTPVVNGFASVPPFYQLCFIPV
Sequence of Cytochrome P450 2C19 (Homo sapiens) (P33261 whole entry, looked up): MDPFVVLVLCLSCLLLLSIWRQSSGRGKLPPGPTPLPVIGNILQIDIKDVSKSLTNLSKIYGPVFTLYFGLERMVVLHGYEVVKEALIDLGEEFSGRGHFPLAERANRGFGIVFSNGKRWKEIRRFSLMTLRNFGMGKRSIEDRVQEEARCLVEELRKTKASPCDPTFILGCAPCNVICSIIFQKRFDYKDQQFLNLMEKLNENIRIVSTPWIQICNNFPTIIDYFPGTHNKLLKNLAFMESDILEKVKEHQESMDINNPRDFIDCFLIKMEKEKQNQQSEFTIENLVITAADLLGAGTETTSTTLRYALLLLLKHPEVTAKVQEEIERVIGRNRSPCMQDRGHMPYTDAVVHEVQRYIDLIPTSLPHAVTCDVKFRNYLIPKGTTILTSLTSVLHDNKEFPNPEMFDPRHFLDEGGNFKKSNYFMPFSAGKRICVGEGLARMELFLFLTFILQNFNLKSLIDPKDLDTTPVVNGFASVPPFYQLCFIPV

| SMILES | Potency [1] | activity change, positive = activation [2] | Potency [3] | Potency [4] |
| --- | --- | --- | --- | --- |
| CC(=O)OCC1OC(C#Cc2ccc(Br)cc2)C=CC1OC(C)=O (configuration not stated) | inactive | -46% [at 11.4 µM] (inactive) | inactive | inactive |
| CC(C)=CCC/C(C)=C/C=C/C1=CC2(C)CC1(C)C(/C=C(\C)CCC=C(C)C)CC2=O (configuration not stated) | inactive | -35% [at 11.4 µM] (inactive) | inactive | inactive |
| CCCCc1nc2c(c3c1CC(C)OC3)CN(CCOc1ccccc1)CC2 (configuration not stated) | inactive | -59.6% [at 11.4 µM] (inactive) |  | inactive |
| COC(c1ccccc1Br)C(C)/C=C/CCO (configuration not stated) | inactive | -47.9% [at 11.4 µM] (inactive) | inactive | 1.58 µM (active) |
| CC(C)CCN1CCc2nc(-c3ccccc3)c3c(c2C1)COC(C)C3 (configuration not stated) | inactive | -56% [at 11.4 µM] (inactive) | inactive | inactive |
| O=C1CCCC=C1[C@H](CCc1ccccc1)OC(=O)c1ccc(Br)cc1 | 3.16 µM (active) | -49.6% [at 11.4 µM] (inactive) |  | 1.58 µM (active) |
| COC(=O)[C@@H]1CC[C@H](C)[C@@H](c2ccc(C)cc2)N1C(=O)c1ccc(/C=N\OC[C@@H](O)[C@H]2O[C@H]3OC(C)(C)O[C@H]3[C@@H]2O)cc1 | 2.51 µM (active) | -58.3% [at 11.4 µM] (inactive) |  | 0.631 µM (active) |
| CC1Cc2c(-c3ccccc3)nc3c(c2CO1)CN(CCOc1ccccc1)CC3 (configuration not stated) | inactive | -39% [at 11.4 µM] (inactive) |  | inactive |
| C(#CC1C=CC2OC(c3ccccc3)OCC2O1)c1ccccc1 (configuration not stated) | inactive | -40.5% [at 11.4 µM] (inactive) | inactive | inactive |
